# Where “and” joins values, the source holds several entries; their conditions need not be identical. Equal values may be shown once. Records with an inconclusive call do not appear. Where a call stands in place of a potency, no number is given. A number with no mark means an inactive call. Calls of active or inactive are those of the source. Unless noted, calls come from the whole dose curve; as a rule, active = well fitted curve in the direction sought with a large enough effect; inconclusive = small, poorly fitted or top-dose-only effect, or another doubt; inactive = no such curve, though single readings can be large; an effect the other way counts as inactive or inconclusive.
# Legend:
# [1] = Cell Viability - Jurkat (AID 426;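 active = dose-dependent loss of cell ATP signal giving a full or clear fitted curve, ranked by lower potency value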;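 note: potency is the fitted concentration of half-maximal effect; cells exposed to compound for 40 hours at 37 °C before ATP read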); settings: qHTS
# How it was run: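 Cytotoxicity was scored as loss of cellular ATP, measured by luciferase-based luminescence, in Jurkat clone E6-1 cells after 40 h compound treatment; tamoxifen and doxorubicin served as positive controls.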
# [2] = Cell Viability - Hek293 (AID 427;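 active = compounds whose dose-response curve shows a full or clear partial loss of cell viability, called from curve shape rather than a numeric limit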;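 note: potency is the fitted concentration of half-maximal effect; cells exposed to compound for 40 hours at 37 °C before reading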); settings: qHTS
# How it was run: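 Luminescent ATP read-out (CellTiter-Glo, 20 min RT) after 40 hr compound exposure at 37 °C in complete medium. Signal normalized to DMSO (basal) and 100 uM tamoxifen (100% inhibition); concentration-response fitted with the standard Hill equation to give AC50.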
# [3] = Cell Viability - N2a (AID 540); settings: N2a mouse neuroblastoma cell viability; activity change, negative = cytotoxicity: at 92.2 µM (top of the series);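 note: cells exposed to compound for 40 h at 37 °C; nearly all actives have a fitted effect of over 45% in size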; note: potency is the fitted concentration of half-maximal effect
# How it was run: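 In this qHTS cytotoxicity screen, ATP-dependent luciferase luminescence reports viable N2a cells after a 40 hr compound exposure in complete culture medium. Potencies are AC50 values from standard Hill equation fits.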
# [4] = Cell Viability - H-4-II-E (AID 543); settings: H-4-II-E rat hepatoma viability; series mostly up to 92.2 µM;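 note: cells exposed to compound for 40 hours; nearly all actives have a fitted effect of over 35% in size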; note: potency is the fitted concentration of half-maximal effect
# How it was run: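 AC50 from Hill-modelled qHTS concentration-response curves. H-4-II-E rat hepatoma cells in complete medium, 40 hr exposure at 37 °C, viability by CellTiter-Glo ATP luminescence.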
# [5] = Cell Viability - SH-SY5Y (AID 544); settings: SH-SY5Y neuroblastoma cell viability; series mostly up to 92.2 µM;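 note: cells exposed to compound for 40 hours; nearly all actives have a fitted effect of over 55% in size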
# How it was run: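 Quantitative HTS in SH-SY5Y neuroblastoma cells, 40 hr treatment at 37 °C, ATP content by luciferase luminescence; AC50 from Hill fits.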
# [6] = Cell Viability - LYMP2-007 (AID 979); settings: LYMP2-007 lymphoblastoid cell viability; series mostly up to 92.2 µM;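 note: cells exposed to compound for 24 h before reading; nearly all actives have a fitted effect of over 60% in size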; note: potency is the fitted concentration of half-maximal effect
# How it was run: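 Measured via luciferase-based ATP quantitation: lymphoblastoid cells, 24 hr compound exposure at 37 C, AC50 from Hill fits.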
# [7] = Cell Viability - LYMP2-010 (AID 981); settings: LYMP2-010 lymphoblastoid cell viability, qHTS; series mostly up to 92.2 µM;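 note: cells exposed to compound for 24 hours at 37 °C; nearly all actives have a fitted effect of over 55% in size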
# How it was run: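 This 24 hr viability screen uses LYMP2-010 lymphoblastoid cells, quantifies ATP via luciferase luminescence, and derives AC50 from Hill fits of qHTS concentration-response data.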
# [8] = Cell Viability - LYMP2-016 (AID 984); settings: LYMP2-016 lymphoblastoid cell viability, qHTS; series mostly up to 92.2 µM;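 note: cells exposed to compound for 24 hours at 37 °C; nearly all actives have a fitted effect of over 55% in size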
# How it was run: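 Acute toxicity in a Coriell human lymphoblastoid line is scored as loss of intracellular ATP over 24 h of treatment in complete medium. CellTiter-Glo signal is fitted across concentrations with the Hill equation to give AC50.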
# [9] = Cell Viability - LYMP2-018 (AID 985); settings: LYMP2-018 lymphoblastoid cells, viability (qHTS); series mostly up to 92.2 µM; note: nearly all actives have a fitted effect of over 50% in size
# How it was run: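 In this qHTS viability assay, cells are treated for 24 hr and cellular ATP is quantified by luciferase-based luminescence, with tetraoctylammonium bromide as positive control.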
# [10] = Cell Viability - LYMP2-020 (AID 986); settings: series mostly up to 92.2 µM;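 note: cells exposed to compound for 24 h at 37 °C; nearly all actives have a fitted effect of over 55% in size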
# How it was run: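 Cells at 2500 per well receive a 24 hr compound exposure at 37 C. Viability is measured as ATP-dependent luciferase luminescence, with AC50 modeled from qHTS concentration-response curves.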
# [11] = Cell Viability - LYMP2-022 (AID 987); settings: LYMP2-022 lymphoblastoid cell viability; series mostly up to 92.2 µM; note: nearly all actives have a fitted effect of over 55% in size
# How it was run: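 In this qHTS cytotoxicity screen, compound titrations were incubated 24 hr at 37 C with human lymphoblastoid cells in complete medium. Luciferase-based ATP luminescence provided the viability signal.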
# [12] = Cell Viability - LYMP2-024 (AID 988); settings: LYMP2-024 lymphoblastoid cell viability; series mostly up to 92.2 µM; note: nearly all actives have a fitted effect of over 60% in size
# How it was run: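 Cells at 2500 per well received compound for 24 hr after a 5 hr settling period. Viability was scored by CellTiter-Glo luminescence, with AC50 from Hill fits.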
# [13] = biological target: Vitamin D3 receptor (Homo sapiens) (UniProt P11473); assay: qHTS assay for small molecule agonists of vitamin D receptor signaling (AID 588543; calls by dose curve); settings: HEK293T VDR-UAS-bla, beta-lactamase ratio, 16 h; series mostly up to 76.8 µM
# Vitamin D3 receptor (Homo sapiens), sequence (P11473 whole entry, looked up): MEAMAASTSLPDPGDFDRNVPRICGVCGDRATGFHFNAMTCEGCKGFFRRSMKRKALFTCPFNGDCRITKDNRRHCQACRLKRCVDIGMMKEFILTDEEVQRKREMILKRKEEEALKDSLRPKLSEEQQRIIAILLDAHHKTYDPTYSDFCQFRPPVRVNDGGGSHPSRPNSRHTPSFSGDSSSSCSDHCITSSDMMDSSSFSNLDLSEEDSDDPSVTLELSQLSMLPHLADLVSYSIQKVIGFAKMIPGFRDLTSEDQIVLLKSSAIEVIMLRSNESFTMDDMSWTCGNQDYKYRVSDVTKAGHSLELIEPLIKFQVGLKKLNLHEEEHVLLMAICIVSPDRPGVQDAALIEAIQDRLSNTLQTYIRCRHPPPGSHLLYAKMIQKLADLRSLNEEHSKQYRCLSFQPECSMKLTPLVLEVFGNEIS
# How it was run: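 qHTS in agonist mode: compound titrations stimulate a VDR-driven β-lactamase reporter in HEK293T cells over 16 h at 37 °C. Response normalized to 50 nM 1α,25-dihydroxyvitamin D3 = 100%, DMSO = 0%; Hill fitting gives EC50 and maximal response.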
# [14] = tested on: AA1029; assay: qHTS profiling for inhibitors of Plasmodium falciparum proliferation (AID 504749); note: nearly all actives have a fitted effect of over 60% in size; note: potency is the fitted concentration of half-maximal effect; settings: P. falciparum in erythrocytes, SYBR Green DNA, 72 h; series mostly up to 28.7 µM
# How it was run: (§1)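 Fluorescence of SYBR Green-bound parasite DNA, read at 485/535 nm, served as the growth measure. Infected erythrocytes were cultured with compound 72 h; artemisinin (0.29 uM) and DMSO wells defined the normalization range.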
# [15] = tested on: ATS189; assay: as above; settings: P. falciparum in erythrocytes, SYBR Green DNA, 72 h; series mostly up to 28.7 µM
# How it was run: as §1
# [16] = tested on: ATS95; assay: as above; settings: P. falciparum in erythrocytes, SYBR Green DNA, 72 h; series mostly up to 28.7 µM
# How it was run: as §1
# [17] = tested on: CP238; assay: as above; settings: P. falciparum in erythrocytes, SYBR Green DNA, 72 h; series mostly up to 28.7 µM
# How it was run: as §1
# [18] = tested on: CP262; assay: as above; settings: P. falciparum in erythrocytes, SYBR Green DNA, 72 h; series mostly up to 28.7 µM
# How it was run: as §1
# [19] = tested on: CP286; assay: as above; settings: P. falciparum in erythrocytes, SYBR Green DNA, 72 h; series mostly up to 28.7 µM
# How it was run: as §1
# [20] = tested on: GB4; assay: as above; settings: P. falciparum in erythrocytes, SYBR Green DNA, 72 h; series mostly up to 28.7 µM
# How it was run: as §1
smiles,measurement,setting,value
COc1c2ccoc2cc2oc(=O)ccc12,Potency,[1],> 92 µM
same,Potency,[2],> 92 µM
same,"activity change, negative = cytotoxicity",[3],0.867%
same,Potency,[4],inactive
same,Potency,[5],inactive
same,Potency,[6],inactive
same,Potency,[7],inactive
same,Potency,[8],inactive
same,Potency,[9],inactive
same,Potency,[10],inactive
same,Potency,[11],inactive
same,Potency,[12],inactive
same,outcome,[13],inactive
S=C1NC=NC2N=CNC12 (stereo unspecified),Potency,[1],0.128 µM (active)
same,Potency,[2],1.03 µM (active)
same,Potency,[4],0.158 µM (active)
same,Potency,[6],inactive
same,Potency,[7],inactive
same,Potency,[8],inactive
same,Potency,[9],inactive
same,Potency,[10],inactive
same,Potency,[11],inactive
same,Potency,[12],inactive
same,outcome,[13],inactive
same,Potency,[14],inactive
same,Potency,[15],inactive
same,Potency,[16],inactive
same,Potency,[17],inactive
same,Potency,[18],inactive
same,Potency,[19],inactive
Cc1ccc(N)c([N+](=O)[O-])c1,Potency,[1],> 92 µM
same,Potency,[2],> 92 µM
same,"activity change, negative = cytotoxicity",[3],2.46%
same,Potency,[4],inactive
same,Potency,[5],inactive
same,Potency,[6],inactive
same,Potency,[7],inactive
same,Potency,[8],inactive
same,Potency,[9],inactive
same,Potency,[10],inactive
same,Potency,[11],inactive
same,Potency,[12],inactive
same,outcome,[13],inactive
CC(=O)OC/C=C(\C)CCC=C(C)C,Potency,[1],> 92 µM
same,Potency,[2],> 92 µM
same,"activity change, negative = cytotoxicity",[3],-0.528%
same,Potency,[4],inactive
same,Potency,[5],inactive
same,Potency,[6],inactive
same,Potency,[7],inactive
same,Potency,[8],inactive
same,Potency,[9],inactive
same,Potency,[10],inactive
same,Potency,[11],inactive
same,Potency,[12],inactive
CCCCOCCO,Potency,[1],> 92 µM
same,Potency,[2],> 92 µM
same,"activity change, negative = cytotoxicity",[3],6.13% and -1.59%
same,Potency,[4],inactive
same,Potency,[5],inactive
same,Potency,[6],inactive
same,Potency,[7],inactive
same,Potency,[8],inactive
same,Potency,[9],inactive
same,Potency,[10],inactive
same,Potency,[11],inactive
same,Potency,[12],inactive
same,outcome,[13],inactive
CN1CC[C@H](CN2c3ccccc3Sc3ccccc32)C1,Potency,[14],5.01 µM (active)
same,Potency,[15],11.2 µM (active)
same,Potency,[16],12.6 µM (active)
same,Potency,[17],8.91 µM (active)
same,Potency,[18],inactive
same,Potency,[19],12.6 µM (active)
same,Potency,[20],13.5 µM (active)
O=C1c2ccccc2C(=O)C1c1ccc2ccccc2n1,Potency,[3],31.6 µM (active)
same,Potency,[5],inactive
same,Potency,[6],39.8 µM (active)
same,Potency,[7],inactive
same,Potency,[8],inactive
same,Potency,[9],inactive
same,Potency,[10],inactive
same,Potency,[11],inactive
same,Potency,[12],inactive
same,outcome,[13],inactive
CCC(O)OC(O)CC (stereo unspecified),Potency,[1],> 92 µM
same,Potency,[2],> 92 µM
same,"activity change, negative = cytotoxicity",[3],5.7% and 11.3%
same,Potency,[4],inactive
same,Potency,[5],inactive
same,Potency,[6],inactive
same,Potency,[7],inactive
same,Potency,[8],inactive
same,Potency,[9],inactive
same,Potency,[10],inactive
same,Potency,[11],inactive
same,Potency,[12],inactive
same,outcome,[13],inactive
CC1=CC(C)(C)Nc2ccccc21,Potency,[1],> 92 µM
same,Potency,[2],> 92 µM
same,"activity change, negative = cytotoxicity",[3],-24% and 1.94%
same,Potency,[4],inactive
same,Potency,[5],inactive
same,Potency,[6],inactive
same,Potency,[7],inactive
same,Potency,[8],inactive
same,Potency,[9],inactive
same,Potency,[10],inactive
same,Potency,[11],inactive
same,Potency,[12],inactive
same,outcome,[13],inactive
CN(C)CCCCCCN(C)C,Potency,[1],> 92 µM
same,Potency,[2],> 92 µM
same,"activity change, negative = cytotoxicity",[3],1.64%
same,Potency,[4],inactive
same,Potency,[5],inactive
same,Potency,[6],inactive
same,Potency,[7],inactive
same,Potency,[8],inactive
same,Potency,[9],inactive
same,Potency,[10],inactive
same,Potency,[11],inactive
same,Potency,[12],inactive
same,outcome,[13],inactive
same,Potency,[14],inactive
same,Potency,[15],inactive
same,Potency,[16],inactive
same,Potency,[17],inactive
same,Potency,[18],inactive
same,Potency,[19],inactive
same,Potency,[20],inactive
